Compound activity deposited in PubChem by National Center for Advancing Translational Sciences (NCATS).
Giardia FBPA inh-1 = qHTS Assay for Inhibitors of Fructose-1,6-bisphosphate Aldolase from Giardia Lamblia; AID 2451, 2010; A8B2U2; 0.71% of 290,000 active; Potency, µM (doses to about 59.6 µM), inactives show at the highest dose activity, negative = inhibition, most hits filed as inhibitors; purified Giardia FBPA; note: % is set by controls: 0 for no effect and ±100 for the full control effect; nearly all actives have a fitted effect of over 55% in size
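40 nM FBPA preincubated 10 min at RT with compound (up to 57.5 uM final), then substrate plus GAPDH/TPI/NAD/arsenate coupling and diaphorase/resazurin added. Fluorescence read after 20 min at RT, 525/598 nm.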
Tb PYK inh = qHTS of Trypanosoma Brucei Inhibitors; Potency, µM (highest dose often 76.8 µM), for inactives: at the highest dose activity, negative = inhibition, most hits filed as inhibitors; TbPYK enzyme, Kinase-Glo Plus ATP luminescence, 45 min; AID 624173, 2012; pyruvate kinase (Trypanosoma brucei), Q57TT1; 0.12% of 410,000 active; note: % is set by controls: 0 for no effect and ±100 for the full control effect; nearly all actives have a fitted effect of over 50% in size
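Luminescent Kinase-Glo Plus end-point after 45 min room-temperature reaction of T. brucei pyruvate kinase started with 130 uM ADP (final). Buffer TEA 50 mM pH 7.2 with KCl, MgCl2, BSA, Tween-20; titration-based qHTS with fitted concentration-effect curves.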
LmPK inhibitor = qHTS Assay for Inhibitors of Leishmania Mexicana Pyruvate Kinase (LmPK) | Potency, µM (highest dose often 57.5 µM), for the others: at the highest dose activity change, negative = inhibition, actives largely listed as inhibitors | Q27686 | purified LmPK, Kinase-Glo ATP luminescence, 1 h | AID 1721, 2009 | 0.37% of 290,000 active; note: % is set by controls: 0 for no effect and ±100 for the full control effect
Target sequence (Q27686 whole entry, looked up): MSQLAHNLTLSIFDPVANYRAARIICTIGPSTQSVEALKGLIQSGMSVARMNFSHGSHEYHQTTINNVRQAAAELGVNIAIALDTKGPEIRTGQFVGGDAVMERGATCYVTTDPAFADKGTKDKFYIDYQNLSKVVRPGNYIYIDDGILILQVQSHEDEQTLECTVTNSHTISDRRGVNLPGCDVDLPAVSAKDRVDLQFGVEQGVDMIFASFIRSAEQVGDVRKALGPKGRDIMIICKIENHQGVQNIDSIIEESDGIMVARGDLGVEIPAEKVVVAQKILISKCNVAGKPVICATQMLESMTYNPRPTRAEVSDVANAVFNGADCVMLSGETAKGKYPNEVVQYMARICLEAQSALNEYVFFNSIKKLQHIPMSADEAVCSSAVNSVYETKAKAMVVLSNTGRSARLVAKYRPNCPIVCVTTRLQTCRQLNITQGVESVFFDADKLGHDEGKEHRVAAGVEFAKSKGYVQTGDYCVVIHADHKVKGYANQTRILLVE
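Screened at intermediate enzyme activity to detect both inhibitors and activators: LmPK at 0.1 nM, with a 0.5 nM enzyme column as activation reference. PEP 0.5 mM, ADP 0.1 mM; ATP detected by luminescence after 1 h.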
RE007 growth inh = qHTS Assay for Inhibitors of the HIV-1 protein Vpr. S. pombe RE007 Vpr strain, BacTiter-Glo ATP luminescence, 24 h. Potency, µM (titrated, usually from 92.2 µM), for inactives: at the highest dose activity change, negative = less growth, actives largely listed as inhibitors. 0.21% of 360,000 active; active = well fitted falling curve with a large enough effect; inconclusive = small, poorly fitted or top-dose-only effect; inactive = no such curve, though single readings can be large or run the other way; note: % is set by controls: 0 for no effect and ±100 for the full control effect; nearly all actives have a fitted effect of over 50% in size
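Fission yeast strain RE007, carrying one chromosomally integrated HIV-1 vpr copy, was seeded at OD 0.01 in PMG+AL medium with 23 nL pinned compound. After 24 h at 30 °C and 99% humidity, viability was read by BacTiter-Glo luminescence.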
SARS PLP yeast = qHTS of Yeast-based Assay for SARS-CoV PLP. S. cerevisiae expressing SARS-CoV PLpro, growth rescue. 0.19% of 330,000 active. Potency, µM (series often up to 32.9 µM), for inactives: top-dose activity, positive = growth rescue, usual class: activators; calls by dose curve; note: 0% is about no effect; nearly all actives have a fitted effect of over 55% in size
Giardia growth = qHTS Assay for Inhibitors of Fructose-1,6-bisphosphate Aldolase from Giardia Lamblia: Giardia lamblia growth inhibition; shares compounds with Giardia FBPA inh-1; Giardia lamblia trophozoite growth inhibition; Potency, µM (titrated, usually from 57.5 µM), inactives show at the highest dose activity change, negative = inhibition, usual class: inhibitors; 5% of 1,500 active;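 note: trophozoites exposed to compound for 48 h at 37 °C; % is set by controls: 0 for no effect and ±100 for the full control effect; nearly all actives have a fitted effect of over 70% in size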
Mammal cell tox = qHTS Assay for Inhibitors of Fructose-1,6-bisphosphate Aldolase from Giardia Lamblia: Mammalian cellular toxicity | shares compounds with Giardia FBPA inh-1 | mammalian cell viability counter-screen, qHTS | Potency, µM (top dose mostly 57.5 µM), inactives show at the top dose viability change, negative = toxicity, hits mostly inhibitors | 4% of 1,500 active;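 note: Chinese hamster ovary cells used as mammalian cytotoxicity surrogate; viability measured as cellular ATP by luminescence; compound exposure lasted 48 h before reading; % is set by controls: 0 for no effect and ±100 for the full control effect; nearly all actives have a fitted effect of over 60% in size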
Giardia FBPA inh-2 = qHTS Assay for Inhibitors of Fructose-1,6-bisphosphate Aldolase from Giardia Lamblia: Primary screen confirmation; shares compounds with Giardia FBPA inh-1; purified Giardia aldolase enzyme activity, qHTS; Potency, µM (highest dose often 57.5 µM), inactives show top-dose activity change, negative = inhibition, actives largely listed as inhibitors; 5% of 1,500 active; note: % is set by controls: 0 for no effect and ±100 for the full control effect; nearly all actives have a fitted effect of over 45% in size
Rabbit FBPA inh = qHTS Assay for Inhibitors of Fructose-1,6-bisphosphate Aldolase from Giardia Lamblia: Rabbit FBPA Selectivity; 4% of 1,500 active; shares compounds with Giardia FBPA inh-1; Rabbit muscle FBPA enzyme inhibition, selectivity counter-screen; AID 2794, 2010; Potency, µM (top dose mostly 57.5 µM), for inactives: at the top dose activity, negative = inhibition, most hits filed as inhibitors; note: % is set by controls: 0 for no effect and ±100 for the full control effect; nearly all actives have a fitted effect of over 60% in size
GAPDH counter = qHTS Assay for Inhibitors of Fructose-1,6-bisphosphate Aldolase from Giardia Lamblia: Coupling assay counterscreen confirmation | GAPDH coupling enzyme counterscreen, biochemical, qHTS | 6% of 1,500 active | shares compounds with Giardia FBPA inh-1 | Potency, µM (titrated, usually from 57.5 µM), inactives show at the top dose activity change, negative = inhibition, actives largely listed as inhibitors; note: % is set by controls: 0 for no effect and ±100 for the full control effect; nearly all actives have a fitted effect of over 55% in size
Numbers without * were called inactive; ? = inconclusive; / = no result shown; [ ] = remark or other dose. Most compounds without a hit are left out; they make up all but 1.1% or so of the library. Unless noted, calls come from the whole dose curve; as a rule, active = well fitted curve in the direction sought with a large enough effect; inconclusive = small, poorly fitted or top-dose-only effect, or another doubt; inactive = no such curve, though single readings can be large; an effect the other way counts as inactive or inconclusive. Potency is the fitted concentration of half-maximal effect.

SMILES	Giardia FBPA inh-1	Tb PYK inh	LmPK inhibitor	RE007 growth inh	SARS PLP yeast	Giardia growth	Mammal cell tox	Giardia FBPA inh-2	Rabbit FBPA inh	GAPDH counter
CCc1nnc(N/N=C/c2ccc(O)c(OC)c2)n1N	20µM*	0%	11%	-5%	-6%	3%[10.4 µM]	1%	?	?	-20%
COc1ccccc1C(=O)O/N=C(\N)c1ccccn1	-16%	-14%	?	-24%	-3%	/	/	/	/	/
Cc1cnc(NC(=O)CN2CCCCC2)s1	4.5µM*	-3%	5%	-9%	7%	?	-6%	7%	8%	17%
COc1ccc(-c2n[nH]c(=S)n2-c2ccc3c(c2)OCCO3)cc1	4%	?	?	4%	14%	/	/	/	/	/
CCc1nnc(N/N=C/c2cccs2)n1N	5µM*	-7%	0%	-10%	-2%	?	?	13µM*	13µM*	13µM*
O=C(NC1CCCCCC1)c1ccc[nH]c1=S	16µM*	7%	0%	?	-34%	?	4%	9%	2%	18%
C(=N\Nc1ccc2nncn2n1)/c1ccccn1	14µM*	-1%	-10%	5%	-1%	-6%	?	5%	-4%	7%
CCCCc1c(O)nc(SC2CC(=O)N(c3ccc(C(=O)OCC)cc3)C2=O)[nH]c1=O (stereo unspecified)	7.1µM*	1%	-2%	33%	-5%	-1%[10.4 µM]	0%	-1%	10%	12%
CCOC(=O)c1ccccc1NC(=O)N(Cc1ccco1)C1CCN(C(C)=O)CC1	/	-9%	/	/	/	/	/	/	/	/
CC1(C)CC23C(=O)CCC(O)C2(C)CCC13 (stereo unspecified)	-2%	/	/	/	/	/	/	/	/	/
COc1cccc(NC(=O)CSc2nc(=O)n(Cc3ccco3)c3c2CCC3)c1	/	-9%	/	/	/	/	/	/	/	/
Cc1cc(C)c(NC(=S)N(CCc2ccncc2)C(C)C)c(C)c1	10µM*	9%	-1%	-21%	-1%	-6%[38.3 µM]	-13%	3%	2%	-4%
CCOC(=O)N1CCC(NC(=O)c2ccc3c(c2)N(Cc2ccccc2)C(=O)c2ccccc2S3(=O)=O)CC1	/	2%	/	/	/	/	/	/	/	/
COC(=O)c1cccc2c1-c1ccccc1/C2=N\NC(N)=O	10%	-1%	1%	1%	0%	/	/	/	/	/
O=C1/C(=C\c2ccncc2)CCc2ccccc21	/	?	/	?	0%	/	/	/	/	/
CCSc1ncc(Cl)c(C(=O)Nc2c(C(=O)Nc3ccc(Cl)cc3)oc3ccccc23)n1	/	-11%	/	/	/	/	/	/	/	/
CCn1c(C(C)NS(=O)(=O)c2ccc(Cl)cc2)n[nH]c1=S (stereo unspecified)	11µM*	?	2%	3%	-7%	14%	-6%	6%	4%	13%
CCC(=O)OC1[C@@H](N2CCCCC2)C[C@H]2[C@@H]3CC[C@H]4C[C@H](OC(C)=O)[C@@H](N5CCCCC5)C[C@]4(C)[C@H]3CC[C@]12C (stereo partly specified)	/	0%	/	/	/	/	/	/	/	/
